This passage reports max activity results from PubChem BioAssay AID743446 (Broad Institute, 2014).

Molecules are shown by their SMILES. Results with a measured potency or affinity are listed apart. Activity calls are given as the source filed them. The rule behind the calls is not given here.

The test can be described thus: viability loss in HEK293 cells – cell-based, plate reader, cherry-picked samples, cytotoxicity control, dose response (AID 743446). The following applies: hits give low values; at 26 µM unless noted.
For `O=C(O)c1ccc(N/N=C/c2ccc(OC(=O)c3cccc(Cl)c3)cc2)cc1`, the max activity is -7.42% [at 3 µM] (inactive). In the case of `COc1ccc(C(=O)CC(Sc2ccccc2N)c2ccc(OC)cc2)cc1` (stereo not drawn) it was 24.8% [at 0.8 µM] (inactive); in that of `CN(C)c1ccc(C(=O)Nc2nc3c(s2)CCCC3)cc1`, -30% (inactive); in that of `CC(C)(C)NC(=O)c1cccc(NC(=O)c2ccc3c(c2)C(=O)N(C(C)(C)C)C3=O)c1`, 27.3% [at 0.195 µM] (inactive). `C[C@H](CO)N1C[C@H](C)[C@H](CN(C)C(=O)Nc2ccc(F)cc2)OCCCC[C@H](C)Oc2ccc(NC(=O)NC3CCCCC3)cc2C1=O`: the max activity is 38.8% [at 12 µM] (inactive).

As for `Cc1noc(C)c1S(=O)(=O)Nc1ccc2c(c1)C(=O)N([C@H](C)CO)C[C@H](C)[C@H](CN(C)C(=O)Nc1ccc(F)cc1)OCCCC[C@@H](C)O2`, the max activity was 16.1% [at 0.1 µM] (inactive). As to `C[C@H]1CCCCO[C@@H](CN(C)C(=O)Nc2ccccc2)[C@@H](C)CN([C@@H](C)CO)C(=O)c2cc(NC(=O)NC3CCCCC3)ccc2O1`, the max activity was 12.4% [at 0.05 µM] (inactive). The figure for `Cc1ccc2nc(-c3ccc(N)cc3)sc2c1` is 21.7% [at 3 µM] (inactive); for `CCS(=O)(=O)N1Cc2ccccc2CC1C(=O)Nc1nc2ccccc2s1` (stereo not drawn) it is 11.4% [at 0.38 µM] (inactive); for `Cc1ccc(C(=O)n2nc(-n3cccc3)c3c(C)cc(C)nc32)cc1` it is -22.4% [at 6 µM] (inactive). The figure for `O=C(NCc1ccco1)c1cc(NS(=O)(=O)c2cccc([N+](=O)[O-])c2)ccc1O` is 40.6% [at 0.38 µM] (inactive). With `c1ccc(-n2cnnc2SCc2cn3cccnc3n2)cc1`, the max activity is 82.5% [at 0.8 µM] (inactive). The figure for `O=C(CN1CCOc2ccccc21)NCc1ccc(F)cc1` is 16.4% [at 6 µM] (inactive); for `Cc1cc(-c2ccccc2)n2ncc(-c3ccccc3)c2n1` it is 19.9% [at 0.8 µM] (inactive); for `COc1ccc(-n2ncc3c(N(C)C4CCCCC4)ncnc32)cc1` it is 31.2% [at 0.05 µM] (inactive). In the case of `CCCCN(Cc1ccccc1)S(=O)(=O)c1cc2c(cc1Br)CC(C)N2C(C)=O` (stereo not drawn), the max activity is 18.2% [at 0.38 µM] (inactive).

As to `O=c1[nH]c(CSc2ccccn2)nc2c1oc1ccccc12`, the max activity was -17.8% (inactive). The figure for `O=C(NCCOc1ccccc1)[C@@H]1CCCN1C(=O)c1cccs1` is -12.7% [at 0.05 µM] (inactive); for `C[C@@H]1CN([C@H](C)CO)C(=O)CCCn2nncc2CO[C@H]1CN(C)C(=O)Nc1cccc2ccccc12` it is 15.4% (inactive); for `N#C[C@@H]1[C@H](c2ccc(C#CC3CCCCC3)cc2)[C@@H](CO)N1C(=O)c1cccc(F)c1` it is 43.6% [at 0.09 µM] (inactive). The figure for `O=C(Nc1ccc(NC(=O)c2ccco2)nc1)c1ccco1` is -22.6% (inactive); for `COc1ccc(S(=O)(=O)N2CCN(C(=O)c3ccc(C)o3)CC2)cc1` it is 29.4% [at 0.195 µM] (inactive). As to `C[C@H](CO)N1C[C@H](C)[C@H](CN(C)C(=O)Nc2ccccc2)OCCCC[C@H](C)Oc2ccc(NC(=O)Nc3ccccc3)cc2C1=O`, the max activity was 21.5% (inactive). The figure for `Brc1ccc(-c2nc(-c3ccccn3)no2)o1` is -10% (inactive); for `CCOC(=O)c1cn2nc(N3CCCC3)ccc2n1` it is -7.31% [at 6 µM] (inactive).

For `CCCc1ccc(-c2ccc(F)c(N)c2)nc1`, the max activity is -20.7% [at 12 µM] (inactive).

Turning to `CCNC(=S)NNC(=O)c1cc(-c2ccc(OCC)cc2)nc2ccccc12`, the max activity was 15.8% [at 0.05 µM] (inactive).

With `C[C@H](CO)N1C[C@H](C)[C@H](CN(C)C(=O)Nc2cccc3ccccc23)OCCCC[C@H](C)Oc2ccc(NC(=O)c3ccccc3)cc2C1=O`, the max activity was 31.2% [at 12 µM] (inactive). As for `N#C[C@@H]1[C@H](c2ccc(C#Cc3ccccc3F)cc2)[C@@H](CO)N1C(=O)C1CCC1`, the max activity is 28.6% [at 6 µM] (inactive).

With `Cc1cnc(NC(=O)COc2ccccc2Cl)s1`, the max activity is 11.6% (inactive). `Cc1cc(C(=O)CSc2nnc3ccccn23)c(C)n1-c1ccccc1`: the max activity was -21.9% (inactive). For `COc1ccc2c3c([nH]c2c1)[C@H](CO)N(C(C)=O)CC31CCN(C(=O)CN2CCOCC2)CC1`, the max activity was 11.8% [at 0.38 µM] (inactive). In the case of `c1ccc(COc2cccc(-c3cc4nc(NCCCn5ccnc5)ccn4n3)c2)cc1` it was 48.7% [at 0.195 µM] (inactive); in that of `Cc1ccc(NC(=O)c2cnn(-c3ccccc3)c2C)cc1C`, 11.5% [at 0.05 µM] (inactive).

For `O=C(c1cc(-c2ccc(Cl)cc2Cl)on1)N1CCOCC1`, the max activity was 14.9% [at 0.05 µM] (inactive). In the case of `c1ccc(-c2cn3c4c(sc3n2)CCCC4)cc1` it was -19.5% (inactive). In the case of `COc1cc(SC)ccc1C(=O)Nc1ccc(Cl)cn1` it was 19.7% [at 3 µM] (inactive); in that of `Cc1ccc(Nc2nc(-c3ccccc3)cs2)nc1`, -17.9% [at 0.05 µM] (inactive).
